Results as given in PubChem BioAssay (Tox21).
Records with an inconclusive call do not appear. A call without a number means that no potency is given here. The source made the active and inactive calls. Calls follow the shape of the dose curve; as a rule, active = well fitted inhibition curve with a large enough effect in the signal ratio in the repeat runs, with a control signal flat; inconclusive = weak or mixed curves, or effect the other way; inactive = flat fitted curve, though single readings scatter; the % refers to the signal ratio.

Target: D(2) dopamine receptor (Homo sapiens) (UniProt P14416)
Sequence (P14416 whole entry, looked up): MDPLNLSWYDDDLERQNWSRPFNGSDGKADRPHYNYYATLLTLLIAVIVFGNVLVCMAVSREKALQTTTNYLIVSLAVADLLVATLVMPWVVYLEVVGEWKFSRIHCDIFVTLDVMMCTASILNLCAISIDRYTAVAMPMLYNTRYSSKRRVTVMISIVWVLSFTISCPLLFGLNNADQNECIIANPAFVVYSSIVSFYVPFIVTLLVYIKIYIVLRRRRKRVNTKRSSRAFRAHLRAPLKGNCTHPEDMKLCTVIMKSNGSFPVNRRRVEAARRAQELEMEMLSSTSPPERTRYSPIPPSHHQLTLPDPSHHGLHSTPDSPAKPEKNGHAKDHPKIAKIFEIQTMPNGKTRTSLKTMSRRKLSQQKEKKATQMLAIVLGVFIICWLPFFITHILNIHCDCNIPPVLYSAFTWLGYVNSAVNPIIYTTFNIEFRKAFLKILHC
Assay: Dopamine D2 receptor (DRD2) small molecule antagonists, cell-based qHTS assay (AID 1963595)
Details: HEK293-DRD2 cAMP HTRF antagonist mode; series mostly up to 92.4 µM
Text: National Center for Advancing Translational Sciences [NCATS]
Division of Preclinical Innovation [DPI]
U.S. Environmental Protection Agency [EPA]
National Institutes of Environmental Health Sciences [NIEHS]
National Toxicology Program [NTP]
U.S. Food and Drug Administration [FDA]
DRD2 is the D2 subtype of the dopamine receptor, which is coupled to Gi subtype of G protein-coupled receptor. This G protein-coupled receptor inhibits adenylyl cyclase activity. The DRD2-HEK293 cell line stably expressing D2 dopamine receptor can be used for screening agonists and antagonists of interactions between D2 and its ligands. The Hek293-DRD2 cAMP assay is based on HTRF technology. It measures changes of cAMP accumulation in response to Gi coupled GPCR activation or inhibition.
Tox21 Assay Protocol Summary:
DRD2-Hek293 cells were dispensed at 600 cells/3uL/well in 1536-well white plates using a Multidrop Dispenser. After the assay plates were incubated at a 37 C/5% CO2 incubator for 24 h, 1 uL of Ro20-1724 at final concentration of 0.1 mM was transferred to the assay plate by a Flying Reagent Dispenser. Following Ro20-1724 addition, 23 nL of compound dissolved in DMSO, positive controls or DMSO only was added to the assay plates via Wako pintool station. The assay plates were incubated at room temperature for 10 min. Next, 1 uL of mixture of NKH477 (final concentration at 200 nM) and quinpirole (final concentration at 12 nM) was added into the plates. After the assay plates were incubated at room temperature for an additional 30 min, 2.5 ul/well of cAMP-d2 and 2.5 ul/well of anti-cAMP-cryptate were added respectively into the assay plates using a Flying Reagent Dispenser. The plates were incubated at room temperature for 1 h. The fluorescence intensity in the plates was measured at 340 nm excitation and 665 & 620 nm emission by an Envision plate reader.

Row | Compound | Potency
1 | O=C(O)c1ccc(S(=O)(=O)N(Cl)Cl)cc1 | inactive
2 | O=C1CCc2ccccc2O1 | inactive
3 | C=CC(C)CCCC(C)(C)O (stereo not given) | inactive
4 | c1ccncc1 | inactive
5 | CC1(C)[C@@H]2CC[C@@]1(C)C(=O)C2 | inactive
6 | COc1ccc(NC(C)=O)cc1N | inactive
7 | NC(=O)N1c2ccccc2C=Cc2ccccc21 | inactive
8 | COc1c(Cl)c(Cl)c(Cl)c(Cl)c1Cl | inactive
9 | Cc1cccc(O)c1 | inactive
10 | CCCCC/C=C\C/C=C\CCCCCCCC(=O)O | inactive
11 | Nc1cc(Cl)c(N)c(Cl)c1 | inactive
12 | CC(C)(C#N)c1cc(Cn2cncn2)cc(C(C)(C)C#N)c1 | inactive
13 | CCCOC(=O)c1ccccc1 | inactive
14 | c1ccc(OCCOc2ccccc2)cc1 | inactive
15 | CCCCCCCCCC(=O)O | inactive
16 | Cc1ncc([N+](=O)[O-])n1C | inactive
17 | NC(=O)/N=N/C(N)=O | inactive
18 | CNNCc1ccc(C(=O)NC(C)C)cc1 | inactive
19 | CC(=O)Nc1ccc(C(=O)O)cc1 | inactive
20 | COCCc1ccc(OCC(O)CNC(C)C)cc1 (stereo not given) | inactive

Row | Compound | Potency
21 | NC(=O)NC(N)=O | inactive
22 | CC(=O)Nc1nnc(S(N)(=O)=O)s1 | inactive
23 | Cc1cc(C(C)(C)C)c(O)c(C(C)(C)C)c1 | inactive
24 | C[C@@H](O)[C@H]1C(=O)N2C(C(=O)O)=C(S[C@@H]3CN[C@H](C(=O)N(C)C)C3)[C@H](C)[C@H]12 | inactive
25 | CCCCCCCCCCCC(=O)OC | inactive
26 | O=CCCCC=O | inactive
27 | COC(=O)/C=C\C(=O)OC | inactive
28 | COC(=O)c1ccc(C)cc1 | inactive
29 | CC(C)[N+](C)(CCOC(=O)C1c2ccccc2Oc2ccccc21)C(C)C | inactive
30 | CCOC(=O)NNc1nncc2ccccc12 | inactive
31 | C=C(C)C(=O)Nc1ccc(Cl)c(Cl)c1 | inactive
32 | C=C(C)C(=O)O | inactive
33 | C[C@]12CCC(=O)C=C1CC[C@@H]1[C@@H]2C(=O)C[C@@]2(C)[C@H]1CC[C@]2(O)C(=O)CO | inactive
34 | O=C(O)CCCCCCCCC(=O)O | inactive
35 | CCn1c2ccccc2c2cc(N)ccc21 | inactive
36 | CCCCCCC(C)O (stereo not given) | inactive
37 | O=c1[nH]cc(F)c(=O)[nH]1 | inactive
38 | O=c1cc[nH]c(=O)[nH]1 | inactive
39 | C=C(C)C1CC=C(C)C(OC(C)=O)C1 (stereo not given) | inactive
40 | O=C(/C=C/C=C/c1ccc2c(c1)OCO2)N1CCCCC1 | inactive
